Screening results as filed in PubChem BioAssay.
D2 ag-1 – HTS Assay for Allosteric Agonists of the Human D2 Dopamine Receptor: Primary Screen for Agonists; HEK293 T-REx D2 cells, calcium flux agonist mode; activation, % at 2 µM; hit rate 0.53% among 340,000; AID 485358, 2010;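 active = activation over 3 SD above normal in the single-dose calcium agonist read, cut at about 30% in these data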
Target sequence (P14416 whole entry, looked up): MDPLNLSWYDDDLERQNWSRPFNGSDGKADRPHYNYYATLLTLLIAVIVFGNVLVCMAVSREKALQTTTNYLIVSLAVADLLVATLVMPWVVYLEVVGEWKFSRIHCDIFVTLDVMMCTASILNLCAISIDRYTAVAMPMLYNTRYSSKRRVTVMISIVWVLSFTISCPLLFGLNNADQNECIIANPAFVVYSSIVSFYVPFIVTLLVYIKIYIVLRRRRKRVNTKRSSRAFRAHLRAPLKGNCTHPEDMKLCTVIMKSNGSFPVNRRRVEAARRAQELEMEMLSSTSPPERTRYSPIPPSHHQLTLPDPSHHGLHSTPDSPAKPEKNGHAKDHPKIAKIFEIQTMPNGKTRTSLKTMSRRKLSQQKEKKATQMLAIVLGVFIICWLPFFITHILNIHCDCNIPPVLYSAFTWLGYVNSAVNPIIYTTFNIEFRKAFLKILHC
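In this primary screen, compounds producing a positive calcium signal within 180 s of addition to tetracycline-induced, force-coupled HEK293 Trex D2 cells are flagged; cells are dye-loaded with a no-wash calcium kit beforehand.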
D2 ag-2 – Beta-Arrestin HTS for Positive Allosteric Modulators of the Human D2 Dopamine Receptor: Agonists; D(2) dopamine receptor (Homo sapiens), P14416; DiscoveRx PathHunter D2 beta-arrestin, luminescence, 90 min; 100% = 57 uM dopamine signal; activation, % (test concentration not listed); hit rate 0.084% among 360,000; AID 624465, 2012; in the data active = activation above about 40%
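DiscoveRx PathHunter D2 beta-arrestin cells (2,100/well) attached overnight, then compound-stimulated 90 min at 37 C in HBSS/10 mM HEPES/0.1% Tween-20 buffer; beta-galactosidase complementation read by luminescence after 1 h at ambient temperature. Dopamine 57 uM final (EC100) as control.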
D2 PAM-1 – Beta-Arrestin HTS for Positive Allosteric Modulators of the Human D2 Dopamine Receptor: Potentiators; D(2) dopamine receptor (Homo sapiens), P14416; DiscoveRx D2 beta-arrestin cells, luminescence, 90 min; 100% = 57 uM dopamine signal; potentiation, % (test concentration not listed); hit rate 0.23% among 360,000; AID 624464, 2012; in the data active = potentiation above about 50%
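PathHunter beta-arrestin assay in DiscoveRx D2 cells. Compounds were added with an EC20 of dopamine (50 nM final) for 90 min at 37 deg C. Luminescence was read 1 h after detection reagent, with 57 uM dopamine as the EC100 control.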
D2 antagonist – HTS Assay for Allosteric Antagonists of the Human D2 Dopamine Receptor: Primary Screen for Antagonists | D(2) dopamine receptor (Homo sapiens), P14416 | HEK293 TREx D2 cells, calcium flux, dopamine EC80 | inhibition, % at 10 µM | hit rate 2% among 340,000; in the data active = inhibition above about 30%; inactive = below that, where a call was filed
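HEK293 T-REx D2 cells, tet-induced, calcium dye no-wash. Cpd pintool add, 180 s kinetic, then EC80 DA, 180 s kinetic. Ca flux read.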
D2 PAM-2 – HTS Assay for Positive Allosteric Modulators of the Human D2 Dopamine Receptor: Primary Screen for Potentiators; D(2) dopamine receptor (Homo sapiens), P14416; HEK293 T-REx D2, calcium flux, EC20 dopamine potentiation; potentiation, % at 10 µM; hit rate 0.34% among 340,000; AID 485347, 2010;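 active = potentiation over 3 SD above the plate norm, cut at about 30% in these data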
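Tetracycline-induced HEK293 T-REx cells force-coupled to calcium signalling expressed D2; compounds were pin-added after a 10 s baseline, read kinetically 180 s, then an EC20 dopamine challenge followed with a further 180 s calcium read.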
Hits are given with their value; . = inactive; ? = inconclusive; / = no result given. The list is not random: actives were taken first. Their share in the collection is about 2.4%.

SMILES	D2 ag-1	D2 ag-2	D2 PAM-1	D2 antagonist	D2 PAM-2
Cc1ccc(NC(=O)CSc2nnc(-c3cnccn3)n2Cc2ccco2)cc1	.	.	.	32	.
O=C(Nc1ccc(S(=O)(=O)N2CCc3ccccc3C2)cc1)C1CCCO1 (configuration not stated)	.	.	.	.	.
O=C(Nc1cccc([N+](=O)[O-])c1)c1cc(S(=O)(=O)N2CCOCC2)cs1	.	.	.	.	.
COC(C[C@H]1O[C@@H]1[C@@H](O)[C@H](C)OCc1ccccc1)OC	.	.	.	36	.
Cc1cc(NC(=O)c2cc(-c3ccccc3Cl)nc3ccccc23)no1	.	.	.	.	32
COc1ccc(/C=C(/NC(=O)c2cccc([N+](=O)[O-])c2)C(=O)O)cc1OC	.	.	.	56	.
c1cc2c(cc1Cn1cnnn1)OCO2	.	.	.	.	.
Cc1ccc(O)c(C(=O)c2cnc3c(c2)c(=O)n(C)c(=O)n3C)c1	.	.	.	.	.
CC(C)(C)NC(=O)c1oc2ccccc2c1COc1ccccc1	.	.	.	.	.
Cc1ccc(C(=O)Nc2cccc3[nH]c(C(F)(F)F)nc23)cc1	.	.	.	34	.
OCC1CCCCN1CC(O)COC(c1ccc(F)cc1)c1ccc(F)cc1 (configuration not stated)	.	.	.	31	.
Cn1c(=O)c2c(nc(NCc3ccco3)n2C/C=C/c2ccccc2)n(C)c1=O	.	.	64	.	.
O=C(O)/C=C/C(=O)NCCc1ccc(Cl)cc1	.	.	.	.	.
COc1ncnc2c1ncn2CC1COC(C)(C)O1 (configuration not stated)	/	.	.	/	/
CNC(=O)Cn1nc(-c2ccc(C)c(S(=O)(=O)N(C)C)c2)c2ccccc2c1=O	.	.	.	.	38
c1ccc(CSc2ncn[nH]2)nc1	.	.	.	42.1	.
CCCOc1ccc(-c2c(C(=O)N/N=C/c3cccs3)nnn2-c2nonc2N)cc1	.	.	.	.	49
Cc1ccc(C2CCN(C(=S)Nc3cccc(C)c3)C2)cc1 (configuration not stated)	.	.	.	.	75
Cn1c(-c2ccc(Cl)cc2)cnc1N	.	.	.	.	.
Cc1cc(Cl)ccc1OCCCC(=O)N1CCN(C)CC1	.	.	.	32	.
Oc1ccc(C[C@H]2CNC(=S)N2CC2CCCN2C[C@H](Cc2ccc(O)cc2)N2C[C@H](Cc3ccc(O)cc3)N(CC3CCCCC3)C2=S)cc1 (some centres not stated)	/	.	.	/	/
O=C(CN1C(=O)c2cccnc2Oc2ccc(Cl)cc21)NC1CCCCCC1	.	.	.	41	.
Cc1cc(C)n(C(=O)CN2C(=O)COc3ccccc32)n1	.	.	.	.	.
CC(C)Cn1c(N)c(C(=O)COC(=O)c2c(F)cccc2F)c(=O)n(C)c1=O	.	.	.	45	.
Cc1nc2ccc(S(=O)(=O)CCC(=O)Nc3ccc(C)c(C)c3)cc2s1	/	/	/	/	.
SMILES	D2 ag-1	D2 ag-2	D2 PAM-1	D2 antagonist	D2 PAM-2
CN1CCN(C2=Cc3ccccc3Sc3cc(F)ccc32)CC1	.	.	.	80	.
O=C(CN1CCN(c2ccccc2F)CC1)c1c[nH]c2ccc(F)cc12	.	.	.	35	.
CN1CCN(CCC(=O)N2c3ccccc3Sc3ccc(C(F)(F)F)cc32)CC1	.	.	.	.	.
Cc1ccc(CNC(=O)CCC(=O)n2ncc3cc(C)ccc32)cc1	.	.	.	47	.
CC1CCN(CCCCOc2ccccc2Br)CC1	.	.	.	91	.
Cc1nc2ccccc2n2c(O)c(CC(=O)O)cc12	.	.	79	.	.
Cc1[nH]n2c(=O)c3c(nc2c1-c1ccc(Cl)cc1)CCC3	.	.	.	75	.
N=C1c2c(cc(=O)n3c2[nH]c2ccccc23)CN1CCN1CCOCC1	.	.	.	.	.
Cc1ccccc1CN1C[C@@H]2C[C@@H](c3cnc(N4CCOCC4)s3)N3CCC[C@@]23C1=O	.	.	.	37	.
CCC(CC)c1nnc(NC(=O)CS(=O)(=O)Cc2ccccc2)s1	/	.	.	/	/
CCc1ccc(NC(=O)C2CC(=O)N=C(N)S2)cc1 (configuration not stated)	.	.	.	.	.
CC(C)=N/N=c1\scc(C)n1Cc1ccco1	.	.	.	39.9	.
S=C(NCCNCc1ccccc1)NC1CCCCC1	.	/	/	.	.
CCCOC(=O)Nc1nnc(CCC)s1	.	.	.	44	.
CC(C)N(Cc1ccccc1)C(=O)/C=C/c1ccccc1[N+](=O)[O-]	.	.	.	.	.
CCOC(=O)C1CCCN(c2oc(-c3ccc(F)cc3)nc2C#N)C1 (configuration not stated)	.	.	.	35	.
CN(CC(=O)Nc1ccc(OC(F)(F)F)cc1)C(=O)Cc1ccc2c(c1)CCC2	.	.	.	.	.
Cc1ccc(C(=O)NCCc2c[nH]c3ccccc23)c(C)c1	.	.	.	74	.
CC(C)C(C)(C#N)NC(=O)CSc1ncnc2sc(-c3ccccc3)cc12 (configuration not stated)	.	.	.	31	.
CC(=O)Nc1ccc(S(=O)(=O)N2CCCN(S(=O)(=O)c3ccc(NC(C)=O)cc3)CC2)cc1	.	.	.	.	.
COc1ccc(CNc2nc(=S)[nH]c3cc(OC)c(OC)cc23)cc1	.	.	.	34	.
CC(=O)N1c2ccc(S(=O)(=O)NCC3CCC(C(=O)Nc4cc(C)cc(C)c4)CC3)cc2CC1C (configuration not stated)	.	/	/	/	/
Cn1nc(-c2ccc(N3CCOCC3)c(NS(=O)(=O)c3ccc(Cl)cc3)c2)c2ccccc2c1=O	.	.	?	.	.
Clc1cccc(-c2ccc(CNCCCN3CCOCC3)o2)c1	.	.	.	92	.
CC(=NCCc1c(C)[nH]c2ccc(C)cc12)C1=C(O)CC(c2ccccc2)CC1=O (configuration not stated)	.	.	.	.	.
CCOc1ccc(OCCCCN2CCCC2)cc1	.	.	.	.	.
Cc1ccc(Nc2nnc(SC(C)C(=O)Nc3c(C)n(C)n(-c4ccccc4)c3=O)s2)cc1 (configuration not stated)	/	.	.	/	/
O=C(Nc1ccc(Cl)c(C(F)(F)F)c1)N1CCCC(O)C1 (configuration not stated)	.	.	.	30	.
O=C(CCNS(=O)(=O)c1ccccc1C(F)(F)F)N1CCN(C(c2ccccc2)c2ccccc2)CC1	.	.	.	.	.
COC(=O)/C(=C/c1cccc([N+](=O)[O-])c1)NC(=O)c1ccc(OC)cc1	.	.	.	.	.
